High-throughput results as filed in PubChem BioAssay.
S2 tox – cell viability loss in ATXN counter-screen; S2 cells (HEK-293 line with an ATXN2-luciferase reporter) viability, CellTiter-Fluor protease fluorescence, 24 h; Potency, µM (highest dose often 56.7 µM), most hits filed as cytotoxic; actives 0.49% (n = 400,000); AID 651635; further: nearly all actives have a fitted effect of over 40% in size
DRD3 antagonist – blocks the human D3 dopamine receptor; max response, negative = inhibition, %; actives 2.5% (n = 360,000); D3R cells, DiscoveRx beta-arrestin luminescence, antagonist mode; hits give low values; P35462; in the data active means max response below about -50%; inconclusive means no clear call, values can overlap the other calls
Target sequence (P35462 whole entry, looked up): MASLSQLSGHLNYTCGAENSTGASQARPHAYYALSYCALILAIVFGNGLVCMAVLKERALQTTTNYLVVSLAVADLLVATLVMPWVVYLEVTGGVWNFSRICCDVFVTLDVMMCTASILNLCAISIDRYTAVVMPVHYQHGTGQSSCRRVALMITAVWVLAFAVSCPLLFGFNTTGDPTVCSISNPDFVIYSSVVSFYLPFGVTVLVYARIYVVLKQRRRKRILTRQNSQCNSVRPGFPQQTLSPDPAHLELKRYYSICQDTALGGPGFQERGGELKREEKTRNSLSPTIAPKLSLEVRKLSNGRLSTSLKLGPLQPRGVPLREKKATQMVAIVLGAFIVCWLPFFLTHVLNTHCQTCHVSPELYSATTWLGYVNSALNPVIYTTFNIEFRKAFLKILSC
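Cells expressing the human receptor were seeded at 1500 cells/well, incubated overnight at 37 degrees C in 5% CO2, then exposed to library compounds with dopamine controls for 90 minutes at 37 degrees C before luminescent detection.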
IL-1B inflam inh – inflammasome signaling inhibition, IL-1 beta readout. THP-1 LPS/ATP IL-1B secretion, AlphaLISA, 16 h; hits give low values. activity change, % at 57.5 µM. actives 4.7% (n = 360,000). AID 743279; in the data active means activity change below about -50%; inconclusive means mostly about -30% to -49%
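THP-1 cells pretreated 1 hr with compounds (up to 57.5 uM final), then stimulated with LPS (250 ng/mL final) plus ATP (1.25 mM final); secreted IL-1B measured by AlphaLISA after 16 hr, decreased signal indicating inhibition.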
a7 integrin act – integrin-mediated muscular dystrophy alleviation activation | Potency, µM (highest dose often 38.3 µM), actives largely listed as activators | AID 624291 | alpha7betagal myoblasts, beta-gal FDG fluorescence, 48 h | actives 0.064% (n = 350,000); further: nearly all actives have a fitted effect of over 60% in size
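alpha7betagal+/- myoblasts (passage 13, 250/well) treated 48 h at 37C with compounds at 1:260 dilution of DMSO stock. Lysed, then beta-galactosidase activity read as FDG fluorescence (ex 480/em 540) after 30 min, with pre-read for autofluorescence.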
ATXN2 expr inh – inhibitors of ATXN2 expression. AID 1745845. HEK-293 ATXN2-luciferase reporter, luminescence, 24 h. Potency, µM (doses to about 57 µM), most hits filed as inhibitors. actives 0.72% (n = 360,000); further: nearly all actives have a fitted effect of over 55% in size
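ATXN2-luciferase reporter cells (luciferase flanked by upstream and downstream ATXN2 gene portions) were treated 24 h at 37 °C with compounds at up to 57 uM. SteadyGlo luminescence gave expression; GF-AFC fluorescence gave viability.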
DRD3 agonist – activates the human D3 dopamine receptor; max activation, %; P35462; D3R DiscoveRx beta-arrestin cells, luminescence, 90 min; actives 0.58% (n = 410,000); in the data active means max activation above about 30%
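Agonist mode: compounds and dopamine controls were applied to plated cells for 90 min at 37 degrees C after an overnight attachment at 1500 cells/well. Luminescent read-out followed 30 - 60 minutes at room temperature with DiscoveRx detection reagent.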
Each line names hits and unclear results; the compound was inactive in the other large screens. This is a sample that favours compounds with a hit; in the whole collection about 7% have one here. Unless noted, the call rests on the fitted dose curve; in most records, active means well fitted curve in the direction sought with a large enough effect; inconclusive means small, poorly fitted or top-dose-only effect, or another doubt; inactive means no such curve, though single readings can be large; an effect the other way counts as inactive or inconclusive.

O=C(Nc1ccc(C(=O)N2CCN(c3ccncc3)CC2)cc1)c1ccc(Br)o1	none (no result: a7 integrin act)
Cc1ccc(-n2nnc3c(=O)n(CC(=O)N4CCOCC4)cnc32)cc1	DRD3 antagonist -52.8 (no result: S2 tox)
COc1ccc(NC(=O)CN(c2ccc(Cl)cc2)S(C)(=O)=O)cc1OC	none
CCn1cnc2c1c(=O)n(CC(=O)Nc1ccc3c(c1)OC(F)(F)O3)c(=O)n2Cc1ccccc1	DRD3 antagonist -50
CCOC(=O)C1(C(F)(F)F)N=C(c2cccnc2)OC(N2CCOCC2)=N1 (stereo not drawn)	DRD3 antagonist -59
NS(=O)(=O)c1ccc(NC(=O)COC(=O)c2cc(Cl)ccc2[N+](=O)[O-])cc1	none
C=CSc1sc(Cl)c(N2CCOCC2)c1[N+](=O)[O-]	IL-1B inflam inh -105
CCNC(=O)CC1SC(=Nc2ccc(C)cc2)N(CC)C1=O (stereo not drawn)	none
Cc1ccc(Cn2c(C(=O)NCCCN3CCOCC3)cc3sccc32)cc1	DRD3 antagonist -51
COc1cc2nc(N(CCN(C)C)C(=O)c3ccc(S(=O)(=O)N(C)CC4CCCO4)cc3)sc2cc1OC (stereo not drawn)	none
CN(CCOc1ccccc1)C(=O)c1cc(S(=O)(=O)N2CCCCC2)ccc1Cl	IL-1B inflam inh -65.2
Cc1cc(C)cc(NC(=O)c2ccc3nc[nH]c3c2)c1	none (no result: ATXN2 expr inh)
CC(C)Oc1ccc(CNCC2(O)CCOC(C)(C)C2)cc1 (stereo not drawn)	none
O=C(Nc1ccc(F)cc1F)N1CCN(c2ccc(Cl)c(Cl)c2)CC1	S2 tox inconclusive, ATXN2 expr inh 20µM (no result: DRD3 antagonist, IL-1B inflam inh, a7 integrin act)
CCN(c1ccccc1)S(=O)(=O)c1ccc(OC)c(NC(=O)CNCCc2ccccc2)c1	S2 tox inconclusive, IL-1B inflam inh inconclusive, ATXN2 expr inh inconclusive
COC(=O)c1c(C)[nH]c(C(=O)/C=C/c2cccc(Cl)c2)c1C	S2 tox inconclusive, IL-1B inflam inh -64.5
Cc1cc(C)c(NC(=O)C2CCN(c3nn4c(=O)cc(C)nc4s3)CC2)c(C)c1	none (no result: DRD3 antagonist, IL-1B inflam inh, a7 integrin act)
O=C(Nc1cccc(S(=O)(=O)N2CCOCC2)c1)C1=NN(c2ccccc2)C(=O)CC1	none
O=C(NCCCN1CCCC1)c1cc(Sc2ccc(F)cc2)nc2ccccc12	IL-1B inflam inh -52
COC(=O)C1CC2=C(CCCC2=O)N(Cc2ccccc2)C1=O (stereo not drawn)	none
Cc1cc(C)n(S(=O)(=O)c2cc(C(=O)O)c(Cl)cc2Cl)n1	DRD3 antagonist inconclusive
CCN(C(=O)c1cc(Cl)ccc1OC)c1ccccc1	none
CCOC(=O)c1cnc2ccc(OCC)cc2c1NCCCN1CCOCC1	IL-1B inflam inh -53 (no result: ATXN2 expr inh)
COc1ccc(C(CNC(=O)c2cc3c(s2)CCC(C)C3)N2CCCC2)cc1 (stereo not drawn)	S2 tox inconclusive, DRD3 antagonist -105, IL-1B inflam inh inconclusive, ATXN2 expr inh inconclusive
CCOC(=O)c1c(-c2ccccc2)oc2cc(CN(C)C)c(O)c(CN(C)C)c12	ATXN2 expr inh 14.1µM
Cc1ccc(S(=O)(=O)N2[C@@H](c3ccc(C(C)(C)C)cc3)C(C(=O)O)=CC[C@H]2c2ccc(Cl)cc2)cc1	S2 tox inconclusive, ATXN2 expr inh inconclusive
O=c1[nH]c(/C=C2\C=Nc3ccccc32)c(O)n1Cc1ccccc1F	IL-1B inflam inh -97
COc1ccc(NC(=O)CSc2nc(C3CC3)nc3ccccc23)cc1	IL-1B inflam inh inconclusive
O=C(COC(=O)c1ccccc1)Nc1ccccc1Br	none
COC(=O)[C@H](C)N(Cc1ccc(Cl)c(Cl)c1)S(=O)(=O)CCN1CCN(c2ccccc2)CC1	DRD3 antagonist -70.8
CC1=C(C(=O)N(C(C)C)C(C)C)CC(CC(=O)NC(c2ccccc2)c2ccccc2)C(=O)N1Cc1ccc(C(C)(C)C)cc1 (stereo not drawn)	IL-1B inflam inh -59.4, ATXN2 expr inh inconclusive (no result: a7 integrin act)
CC(C)N(CCCNC(=O)c1ccc(CS(=O)(=O)c2c(Cl)cccc2Cl)o1)Cc1ccccc1	DRD3 antagonist -56.0
Cc1cc(NS(=O)(=O)c2ccc(NC(=O)C(CC(C)C)N3C(=O)c4ccccc4C3=O)cc2)nc(C)n1 (stereo not drawn)	none
Cc1c(C(=O)Nc2ccc3c(c2)OCCO3)sc2nc(-c3ccccc3)cn12	IL-1B inflam inh -92, ATXN2 expr inh 32µM (no result: S2 tox)
CCCSc1nnc(Sc2nnnn2-c2ccccc2)s1	S2 tox inconclusive, DRD3 antagonist inconclusive, IL-1B inflam inh -62, ATXN2 expr inh inconclusive
O=C1N[C@@H](Cc2c[nH]c3ccccc23)COC(=O)[C@@H](Cc2ccc(F)cc2)CC/C=C/C[C@@H]1CC(=O)N(CCO)Cc1ccccc1	S2 tox inconclusive, IL-1B inflam inh -60, ATXN2 expr inh inconclusive
O=C(NCCOc1ccccc1)c1ccc2c(c1)OCO2	ATXN2 expr inh 4.47µM
CCCCNC(=S)N(CCCO)Cc1cc2cc3c(cc2[nH]c1=O)OCO3	IL-1B inflam inh inconclusive (no result: ATXN2 expr inh)
Cc1ccc(-c2c[n+](Cc3ccc(Cl)cc3)c3n2CCC3)cc1	S2 tox inconclusive, IL-1B inflam inh -85
Cc1cc(C)cc(NC(=O)c2c(C)nc3ccccn23)c1	S2 tox inconclusive
Cc1ccc(SCC(=O)Nc2ccc(N3CCN(C)CC3)c(F)c2)cc1	DRD3 antagonist -52.8
Cc1onc(-c2ccccc2)c1C(=O)Nc1sc2c(c1C(N)=O)CCC2	DRD3 antagonist inconclusive, IL-1B inflam inh -50
CCO/N=C1\C(=O)N(c2ccccc2)c2ccccc21	IL-1B inflam inh -51
CSc1nc(Nc2ccc(C)cc2C)cc(-c2ccccc2)n1	S2 tox inconclusive, DRD3 agonist 33 (no result: DRD3 antagonist, IL-1B inflam inh, a7 integrin act)
O=Cc1c[nH]c2cccc(OCc3ccccc3)c12	IL-1B inflam inh -79.3
Cc1ccc(CCNC(=O)c2cc3sccc3n2Cc2ccc(C)cc2)cc1	none (no result: DRD3 antagonist, IL-1B inflam inh, a7 integrin act)
CCCCN(C(=O)CC(c1ccccc1)c1ccccc1)c1c(N)n(CCC)c(=O)[nH]c1=O	none
CCCC(=O)N1CCN(c2ccc(NC(=O)c3ccccc3)cc2)CC1	none
Cc1ccc(S(=O)(=O)Nc2cccc3c2O[C@H](CN(C)Cc2ccc(-c4ccccc4)cc2)[C@@H](C)CN([C@H](C)CO)C3=O)cc1	S2 tox inconclusive, IL-1B inflam inh -74
CC(C)(C)/C=N/NC(=O)CNC(=O)c1ccc2c(c1)OCCO2	none (no result: ATXN2 expr inh)
COc1ccc(C(=O)N2CCC(C(=O)c3ccc(F)cc3)CC2)cc1	none
COc1ccc(C(=O)C(=NN)c2ccccc2)cc1	none (no result: ATXN2 expr inh)
O=C(CCN1C(=O)c2ccccc2C1=O)Nc1cccnc1	none
Cc1cc(=O)n2nc(N3CCC(C(=O)NCc4ccco4)CC3)sc2n1	none
O=C(Cn1cncn1)N/N=C/c1cc([N+](=O)[O-])ccc1O	S2 tox inconclusive, DRD3 antagonist inconclusive, a7 integrin act inconclusive (no result: ATXN2 expr inh)
Nc1ccc(Oc2ccc3nc(-c4ccccc4)c(-c4ccccc4)nc3c2)cc1	IL-1B inflam inh -58
C[C@]1(C(=O)NCCCNc2ncc(C(F)(F)F)cc2Cl)C=C[C@@H](Cc2ccccc2)N1C(=O)c1ccccc1	S2 tox inconclusive, IL-1B inflam inh inconclusive, ATXN2 expr inh inconclusive
